Laboratory results taken from the supplement of paper PMC12350171.
Structures can show the parent of a compound that is named as a salt.

Each compound was assayed on Shigella flexneri (assay: growth AUC normalised to DMSO control (fraction of control); higher = less growth inhibition, active = hit call of the paper). Conditions: 20 µM;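 active = AUC significantly below DMSO controls by Student t-fit with adjusted P under 0.01; inactive = not significantly reduced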.
Summary of the method: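 Pathogens passaged twice anaerobically were inoculated at a starting OD578 of 0.01 into pre-reduced mGAM plates with drug at 20 μM and 1% DMSO, sealed with breathable membranes. Haemophilus parainfluenzae medium was supplemented with hemin and NAD. OD578 was read hourly for 24 h, with three biological replicates. Growth-curve AUC was computed by the trapezoidal rule up to the exponential-to-stationary transition and normalised to DMSO controls on the same plate.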

| SMILES | growth AUC normalised to DMSO control |
| --- | --- |
| C[N+](C)(C)CCOC(N)=O [Carbachol chloride] | 1.07 (inactive) |
| COCCOC(=O)C1=C(C)NC(C)=C(C(=O)OC/C=C/c2ccccc2)C1c1cccc([N+](=O)[O-])c1 (stereo not drawn) [Cilnidipine] | 1.01 (inactive) |
| CCc1cc(C(N)=S)ccn1 [Ethionamide] | 0.963 (inactive) |
| CCOC(=O)n1ccn(C)c1=S [Carbimazole] | 1 (inactive) |
| CN(C)CCC[C@@]1(c2ccc(F)cc2)OCc2cc(C#N)ccc21 [Escitalopram oxalate] | 0.991 (inactive) |
| COc1ccc2[nH]c([S+]([O-])Cc3ncc(C)c(OC)c3C)nc2n1 (stereo not drawn) [Tenatoprazole] | 1 (inactive) |
| CC1CCc2cc(F)cc3c(=O)c(C(=O)O)cn1c23 (stereo not drawn) [Flumequine] | 0.0348 (active) |
| CCn1cc(C(=O)O)c(=O)c2cc(F)c(N3CCNCC3)cc21 [Norfloxacin] | 0.0176 (active) |
| Nc1ccc(S(=O)(=O)c2ccc(N)cc2)cc1 [Dapsone] | 0.994 (inactive) |
| CC(C)(C)NCC(O)COc1cccc2c1CC(O)C(O)C2 (stereo not drawn) [Nadolol] | 0.999 (inactive) |
| COc1c2occc2c(OC)c2c(=O)cc(C)oc12 [Khellin] | 1.05 (inactive) |
| COc1cc(C(=O)NS(=O)(=O)c2ccccc2C)ccc1Cc1cn(C)c2ccc(NC(=O)OC3CCCC3)cc12 [Zafirlukast] | 0.982 (inactive) |
| NS(=O)(=O)c1cc2c(cc1Cl)NCNS2(=O)=O [Hydrochlorothiazide] | 0.994 (inactive) |
| CC(=O)O[C@H]1C[C@@H]2CC[C@@H]3[C@H](CC[C@@]4(C)[C@H]3C[C@H]([N+]3(C)CCCCC3)[C@@H]4OC(C)=O)[C@@]2(C)C[C@@H]1N1CCCCC1 [Vecuronium bromide] | 0.979 (inactive) |
| CC(=O)OCC(=O)[C@@]1(O)CC[C@H]2[C@@H]3CCC4=CC(=O)CC[C@]4(C)[C@@]3(F)[C@@H](O)C[C@@]21C [Fludrocortisone acetate] | 0.988 (inactive) |
| CC1(C)S[C@@H]2[C@H](NC(=O)[C@H](NC(=O)N3CCNC3=O)c3ccccc3)C(=O)N2[C@H]1C(=O)O [Azlocillin sodium salt] | 0.0935 (active) |
| C[C@@](Cc1ccc(O)c(O)c1)(NN)C(=O)O [Carbidopa] | 0.948 (inactive) |
| C[C@H]1O[C@H](O[C@H]2[C@H](O)[C@@H](O)[C@@H](O[C@@H]([C@H](O)[C@@H](O)C=O)[C@H](O)CO)O[C@@H]2CO)[C@H](O)[C@@H](O)[C@@H]1N[C@H]1C=C(CO)[C@@H](O)[C@H](O)[C@H]1O [Acarbose] | 0.995 (inactive) |
| O=C(O)CCC(=O)c1ccc(-c2ccccc2)cc1 [Fenbufen] | 0.99 (inactive) |
| CN1CCC[C@@H]1CCO[C@](C)(c1ccccc1)c1ccc(Cl)cc1 [Clemastine fumarate] | 0.969 (inactive) |
| CN(C)CCOC(C)(c1ccccc1)c1ccccn1 (stereo not drawn) [Doxylamine succinate] | 1.01 (inactive) |
| CC(=O)N(O)CCCCCNC(=O)CCC(=O)N(O)CCCCCNC(=O)CCC(=O)N(O)CCCCCN [Deferoxamine mesylate] | 1.03 (inactive) |
| C[C@]12CCC(=O)C=C1CC[C@@H]1[C@@H]2[C@@H](O)C[C@@]2(C)[C@H]1CC[C@]2(O)C(=O)CO [Hydrocortisone] | 0.969 (inactive) |
| CN(C)CC/C=C1\c2ccccc2CSc2ccccc21 [Dosulepin hydrochloride] | 0.995 (inactive) |
| CN1CCN(CCCN2c3ccccc3Sc3ccc(S(=O)(=O)N(C)C)cc32)CC1 [Thioproperazine dimesylate] | 0.986 (inactive) |
| CO[C@H]1C[C@H](O[C@H]2[C@H](C)[C@@H](O[C@@H]3O[C@H](C)C[C@H](N(C)C)[C@H]3OC(C)=O)[C@@H](C)C[C@@]3(CO3)C(=O)[C@H](C)[C@@H](OC(C)=O)[C@@H](C)[C@@H](C)OC(=O)[C@@H]2C)O[C@@H](C)[C@@H]1OC(C)=O [Troleandomycin] | 1.01 (inactive) |
| Cc1cnc(C(=O)O)c[n+]1[O-] [Acipimox] | 1 (inactive) |
| COc1ccc(-c2cc(=O)c3c(O)cc(O[C@@H]4O[C@H](CO[C@@H]5O[C@@H](C)[C@H](O)[C@@H](O)[C@H]5O)[C@@H](O)[C@H](O)[C@H]4O)cc3o2)cc1O [Diosmin] | 0.96 (inactive) |
